In PMC4336329 (PLoS ONE, 2015):
In all, about 310,000 compounds went through this assay and about 14,000 (4.5%) showed an effect of 50% or more. The effect is printed as a negative number. The entries come from a sample that favours strong results as a whole.

Target: human ether-à-go-go-related gene (hERG) potassium channel (human, UniProt Q12809)
Assay: primary screen, population patch clamp on CHO cells stably expressing hERG; higher = less effect of the substance
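Further: peak tail current of the secondary pulse compared with the same well before compound.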

human ether-à-go-go-related gene (hERG) potassium channel, sequence (Q12809 whole entry, looked up): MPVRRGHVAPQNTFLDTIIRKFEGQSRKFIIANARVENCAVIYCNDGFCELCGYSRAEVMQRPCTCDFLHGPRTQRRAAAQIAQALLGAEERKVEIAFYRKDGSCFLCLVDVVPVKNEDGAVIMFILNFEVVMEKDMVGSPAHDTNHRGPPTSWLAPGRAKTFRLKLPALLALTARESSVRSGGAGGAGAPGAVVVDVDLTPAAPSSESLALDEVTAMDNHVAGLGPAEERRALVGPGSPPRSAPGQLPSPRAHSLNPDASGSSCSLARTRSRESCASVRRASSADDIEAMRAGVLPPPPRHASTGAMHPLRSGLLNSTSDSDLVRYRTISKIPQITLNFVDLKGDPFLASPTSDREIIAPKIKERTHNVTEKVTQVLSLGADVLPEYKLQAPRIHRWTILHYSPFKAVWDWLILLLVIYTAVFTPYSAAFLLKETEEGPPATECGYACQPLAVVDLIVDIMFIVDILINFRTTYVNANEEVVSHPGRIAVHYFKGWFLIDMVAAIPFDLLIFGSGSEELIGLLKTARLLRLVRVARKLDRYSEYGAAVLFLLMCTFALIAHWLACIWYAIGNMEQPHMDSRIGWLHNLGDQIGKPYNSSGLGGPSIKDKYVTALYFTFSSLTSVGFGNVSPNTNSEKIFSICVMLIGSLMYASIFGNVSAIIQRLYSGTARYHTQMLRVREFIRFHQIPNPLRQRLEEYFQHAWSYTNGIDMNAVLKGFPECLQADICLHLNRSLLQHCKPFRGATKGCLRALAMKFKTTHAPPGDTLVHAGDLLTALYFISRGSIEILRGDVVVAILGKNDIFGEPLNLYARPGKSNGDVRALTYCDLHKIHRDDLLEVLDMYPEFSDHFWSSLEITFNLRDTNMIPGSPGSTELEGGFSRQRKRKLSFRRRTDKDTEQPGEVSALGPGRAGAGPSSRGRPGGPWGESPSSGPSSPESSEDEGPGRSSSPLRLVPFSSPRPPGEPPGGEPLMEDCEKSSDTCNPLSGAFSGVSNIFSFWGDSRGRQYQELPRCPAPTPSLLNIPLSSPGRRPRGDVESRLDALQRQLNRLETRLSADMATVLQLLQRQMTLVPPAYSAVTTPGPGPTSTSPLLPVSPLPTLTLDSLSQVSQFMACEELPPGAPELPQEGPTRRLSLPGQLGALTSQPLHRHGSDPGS

Row | Structure (SMILES) | hERG current change (%, negative = inhibition) at 10uM [%]
1 | Cc1ccc(N(Cc2ccccc2)C(=O)c2ccc(C)c(S(=O)(=O)N3CCOCC3)c2)cc1 | -18
2 | COCC(C)n1c(SCc2ccc(C(=O)OC)o2)nc2ccccc2c1=O (centres unmarked) | -8.61
3 | COc1ccc(C(=O)NNC(=O)c2ccc(C(C)(C)C)cc2)cc1 | 4.1
4 | Cc1cccc(NS(=O)(=O)c2cc3c4c(c2)CCC(=O)N4CCC3)c1 | -21.6
5 | Cc1ccccc1NC(=O)Cn1c(CCC(=O)O)ccc1-c1cccs1 | 15.4
6 | CC[C@@H](C)C(NC(=O)OC(C)(C)C)c1cn([C@@H](Cc2cc3ccccc3[nH]2)C(=O)N2CCN(C(=O)OC(C)(C)C)CC2)nn1 (some centres unmarked) | -13.4
7 | Cc1ccc(S(=O)(=O)NC(=O)COc2ccccc2C)c(C)c1 | -21.9
8 | COC(=O)CNc1nc(Cl)nc(Nc2ccc(C)cc2)n1 | 18.3
9 | COC(=O)c1cc2c(ccn2C)n1C | 19.5
10 | O=C(O)c1ccc(N/N=C/c2cccc(C(F)(F)F)c2)cc1 | 27.3
11 | Cc1ccccc1C(=O)NC(=S)Nc1ccccc1[N+](=O)[O-] | 18.1
12 | CCOP(=O)(OCC)/C(C#N)=C/c1ccc(Br)cc1 | -13.5
13 | O=C1COc2ccc(C(=O)COC(=O)Cc3ccccc3)cc2N1 | -13
14 | O=C1CCCC(=O)N1c1ccc(O)cc1 | 2.73
15 | CC1=CC(C)(C)Nc2ccc(OC(=O)CCN3C(=O)c4ccccc4C3=O)cc21 | 0.14
16 | Cc1ccccc1C(=O)NC1CC2CCCC(C1)N2Cc1ccc(Cl)cc1 (centres unmarked) | -71
17 | COc1ccccc1-c1cc(C(=O)NCc2ccc(Cl)cc2)no1 | 3.64
18 | O=C(O)c1cn(-c2ccccc2)nc1-c1cccnc1 | -1.94
19 | Cc1cc(C(=O)CSc2nnc(NCc3ccccc3)s2)c(C)n1C | -9.15
20 | CC1CCN(C(=O)C(NS(=O)(=O)c2cccc3nsnc23)c2ccccc2)CC1 (centres unmarked) | -69.5
21 | CSc1cccc(NC(=O)Nc2ccccc2C(N)=O)c1 | 15.3
22 | COc1cc2cc(CCOC(=O)c3ccc(C#N)cc3)oc(=O)c2cc1OC | -37.9
23 | CCOc1ccc(C(=O)N2CCCC(c3nc(-c4ccc(C)o4)no3)C2)cc1 (centres unmarked) | -60.2
24 | COc1ccccc1CCCNC(=O)C1CCC(=O)N(CCCN2CCCC2=O)C1 (centres unmarked) | 14

Row | Structure (SMILES) | hERG current change (%, negative = inhibition) at 10uM [%]
25 | O=C(CN1C(=O)NC2(CCc3ccccc32)C1=O)NCC(F)(F)F (centres unmarked) | 2.18
26 | CCCn1cnc2cc(NCc3ccc(Br)cc3)ccc21 | -73.9
27 | Cc1ccc(SCC(=O)Nc2ccc(F)cc2[N+](=O)[O-])cc1C | 11.7
28 | Cc1nonc1OC(C)CNCCNc1ccc([N+](=O)[O-])cc1.Cl (centres unmarked) | -55.2
29 | CCOC(=O)c1cc(-c2cc(OC)c(OC)c(OC)c2)nc2c1c(=O)[nH]c(=O)n2Cc1ccccc1 | 1.34
30 | CCOC(=O)N1CCN(c2c(N3CCN(c4ccc(F)cc4)CC3)c(=O)c2=O)CC1 | -73.4
31 | Cc1cccc(-n2ncc3c2CCCC3NC(=O)C2CCOCC2)c1C (centres unmarked) | 6.59
32 | S=C1NCCOCCNC(=S)NCCOCCOCCOCCN1 | 10.2
33 | COc1ccc(-n2c(CNCCc3ccc(C)cc3)nc3ccccc3c2=O)cc1 | -32.8
34 | COc1cc2c(cc1NC(=O)CN1CCN(S(=O)(=O)c3ccccc3F)CC1)oc1ccccc12 | 10.1
35 | CCn1c(CN2CCN(CCO)CC2)nc2ccccc21 | 5.04
36 | Cc1cc2nc(C3CCN(Cc4nnnn4Cc4ccccc4)CC3)[nH]c2cc1C | -52.3
37 | Fc1ccccc1C1c2[nH]c3ccccc3c2CCN1Cc1cccn1-c1ncccn1 (centres unmarked) | -50.6
38 | CN1CCN(C(=O)c2cc3cc(Cl)ccc3[nH]2)CC1.Cl | -35.7
39 | Cc1ccc(C(=O)NC(=S)Nc2ccccc2C(F)(F)F)cc1 | 16.3
40 | COCCn1c(C)cc(C(=O)CSc2nnc(C3CC3)n2C2CC2)c1C | 5.4
41 | Cc1cc(NC(=O)C(C)SCC(=O)OCc2ccc(Cl)cc2Cl)no1 (centres unmarked) | 1.04
42 | O=C1OC(C(=O)Nc2nccs2)Cc2ccccc21 (centres unmarked) | 12.7
43 | O=C(c1ccc([N+](=O)[O-])cc1)N1CCN(C(=O)c2ccco2)CC1 | -47.4
44 | Cc1nc2ccccc2n1C1CCN(Cc2nnnn2CCc2ccccc2)CC1.Cl | -68.6
45 | CCCn1c(SCC(=O)Nc2ccccc2N2CCCCC2)nc2c1c(=O)n(C)c(=O)n2C | -29.9
46 | COc1cccc(OCC(O)CN2CCN(c3ccccc3)CC2)c1.Cl (centres unmarked) | -43.4
47 | Cc1noc(C)c1S(=O)(=O)N1CCC(C(=O)N2CCN(c3ccc(Cl)cc3)CC2)CC1 | -51.7
